High-throughput results as filed in PubChem.
In the library only some 3.9% were active in any assay of this set; here they are far more common.
TWEAK-Fn14 inh: inhibitors of TWEAK-Fn14 interaction signaling; TWEAK-stimulated Fn14 reporter cells, luciferase luminescence, 8 h; inhibition, % at 10 µM; actives 2% (n = 360,000); AID 1159606; in the data active = inhibition above about 50%
KKLEB cytotox: CF airway cell cytotoxicity counter-screen; KKLEB CF airway cells viability, ATPlite luminescence, overnight; stronger effect = lower value; cells stimulated with P. aeruginosa culture filtrate; activity change (cytotoxicity), % at 5 µM; actives 0.36% (n = 360,000); AID 602141;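 active = corrected activity change at or below -50% at 5 µM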
Peg3 prom inh: inhibitors of Peg3 promoter; HeLa PEG-Prom luciferase reporter, luminescence, overnight; actives 1.7% (n = 360,000); inhibition, % at 20 µM;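 active = inhibition of at least 50% at 20 µM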
TROY NFkB inh: TROY signaling inhibition | inhibition, % at 10 µM | actives 0.98% (n = 360,000) | AID 1347056 | Q293 LMP1-TROYcd NF-kB luciferase reporter, 4 h;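 active = compounds whose plate-normalised and pattern-corrected inhibition of the luciferase reporter signal at the single screening dose is 50% or more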
HIF-2a inh: HIF-2a inhibition; inhibition, % at 18.8 µM; actives 0.72% (n = 360,000); 786-0 RCC cells HIF-2a reporter, luciferase luminescence, overnight;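 active = inhibition of the luminescence signal of 40% or more relative to plate controls, in a single-dose primary screen at 18.75 µM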
CF NFkB inh: blocks PAF-induced NF-kB reporter in cystic fibrosis cells; KKLEB NF-kB-GFP reporter, GFP fluorescence overnight; inhibition, % at 5 µM; actives 0.86% (n = 360,000); AID 588850;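 active = at least 50% inhibition at 5 µM, scaled per plate between neutral and stimulator controls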;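 also: PAF is a Pseudomonas aeruginosa culture filtrate used as stimulus; plate controls were PAF-stimulated DMSO wells for no effect and unstimulated DMSO wells for full effect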
Mdm2-MdmX confirm: Mdm2/MdmX (human) interaction inhibition, confirmed | shares compounds with HIF-2a inh | SaOS-2 split-luciferase Mdm2/MdmX complementation, luminescence | inhibition, % at 8 µM | actives 99% (n = 740) | AID 504601;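 active = mean inhibition of the luminescence signal across two replicates at or above 26 percent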
HIF-2a inh conf: HIF-2a inhibition, single concentration confirmation; 786-0 RCC cells, HIF-2a luciferase reporter luminescence, overnight; shares compounds with HIF-2a inh; inhibition, % at 18.8 µM; actives 56% (n = 1,800);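 active = mean inhibition across four replicates of at least 40 percent at the single tested concentration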
HIF-1a cs: HIF-1a inhibition counter-screen for HIF-2a hits. shares compounds with HIF-2a inh. MiaPaCa-2 HIF-1a luciferase reporter, desferoxamine, overnight. actives 72% (n = 1,800). inhibition, % at 18.8 µM;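 active = mean inhibition of the reporter signal across four replicates at the single tested dose of 50% or more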
Starred values were filed as active, the others as inactive; . = no result given.

SMILES	TWEAK-Fn14 inh	KKLEB cytotox	Peg3 prom inh	TROY NFkB inh	HIF-2a inh	CF NFkB inh	HIF-2a inh conf	HIF-1a cs	others
COCCNC(=O)C(C)N(c1ccc(OC)cc1)S(C)(=O)=O (stereo unspecified)	7	-2	-7	-7	11	-4	.	.
Cc1cccc(-c2ccc3[nH]c4c(c3c2)CCN2C[C@@H]([C@H](C)OC(=O)Nc3ccccc3C)[C@@H](N(C)C(=O)Nc3ccccc3C)C[C@@H]42)c1	88*	15	40	20	56*	16	1	83*
COc1ccc(C(=O)Nn2c(SCC(=O)NCC3CCCO3)nc3ccccc3c2=O)cc1 (stereo unspecified)	95*	-6	13	78*	49*	5	60*	49
CSc1nc(SCC(=O)NC(c2ccccc2)c2ccccc2)c2c3c(sc2n1)CN(C)CC3	-10	4	-15	-11	18	-21	.	.
COc1cccc(-c2cc(C(F)(F)F)nc(-n3cccn3)n2)c1	-2	13	-5	13	-5	-16	.	.
CN(C)CCCNC(=O)/C(=C\c1ccc(-c2ccc(Br)cc2)o1)NC(=O)c1ccccc1	-70	-70*	76*	-21	41*	16	-8	106*
Cn1cccc1C(=O)OCC(=O)c1cc2ccccc2o1	-1	6	-105	-47	-114	-2	.	.
Nc1ccc(C(=O)n2c3ccccc3c3ccccc32)cc1	37	-29	-4	51*	78*	48	92*	85*
O=C(Cn1nnc(-c2ccccc2)c1COc1ccc2ccccc2c1)NCC1CC1	15	-17	11	6	7	1	.	.
Cc1ccc(C(C)C)c(OCc2ccc(-c3nnco3)cc2)c1	7	2	-48	-3	69*	15	71*	-45
CC(C)(C)c1ccc(C(=O)Nc2ccc(CC(=O)O)cc2)o1	88*	-2	41	55*	83*	11	96*	79*
COc1ccc(NC2CCCN(C(=O)c3cccnc3SC)C2)cc1OC (stereo unspecified)	-3	-2	4	-14	6	5	.	.
CC1=C(CO)C(=O)OC([C@@H](C)C2CC[C@H]3C4C[C@H]5O[C@]56[C@@H](O)C=CC(=O)[C@]6(C)C4CC[C@]23C)C1 (stereo partly specified)	103*	-3	109*	49	94*	85*	97*	107*
C[C@H]1[C@H](C)CC[C@]2(C(=O)O)CC[C@]3(C)C(=CC[C@@H]4[C@@]5(C)C[C@@H](O)[C@H](O)C(C)(C)[C@@H]5CC[C@]43C)[C@H]12	-83	-12	23	7	35	12	.	.
CN(C(=O)CSc1cc(C(=O)c2nccn2C)c2ccccc2n1)c1ccccc1	-2	-6	50	-67	50*	23	29	52*
O=C(NC1CCN(Cc2ccccc2)CC1)c1ccc2c(c1)[nH]c(=O)n2Cc1ccc(F)cc1	-14	-7	18	28	48*	0	18	24
COc1ccc(C(=O)Nc2n[nH]c(-c3ccncc3)n2)cc1	10	15	-19	-8	-44	-11	.	.
N#C/C(=C\c1ccc([N+](=O)[O-])o1)c1nc2ccccc2[nH]1	.	.	.	.	.	.	.	.	Mdm2-MdmX confirm=103*
COc1ccc(-c2csc3ncnc(NCCCO)c23)cc1	65*	-5	30	35	41*	49	9	46
Cc1nn(-c2ccccc2)c(Cl)c1/C=N/Nc1ccc(Cl)c(C(=O)O)c1	-11	6	-18	-74	61*	-4	56*	-56
CCCn1c(=O)c2c(nc3n2CCCN3Cc2ccccc2)n(C)c1=O	-2	-7	23	12	15	-2	.	.
O=C(N/N=C/c1ccc[nH]1)c1ccccc1OCc1ccc(F)cc1	-13	-8	26	11	5	8	.	.
CC(C)(C)c1ccc(-c2noc(CCC(N)=O)n2)cc1	11	-9	49	46	87*	18	94*	-9
COc1ccc(C2NC(=O)NC(C)=C2C(=O)OC2CCCC(C)C2)cc1 (stereo unspecified)	73*	-11	52*	44	41*	3	10	44
CCOC(=O)Cc1csc(N/N=C/c2ccc(C(F)(F)F)cc2)n1	45	-2	-53	-2	58*	13	58*	17
SMILES	TWEAK-Fn14 inh	KKLEB cytotox	Peg3 prom inh	TROY NFkB inh	HIF-2a inh	CF NFkB inh	HIF-2a inh conf	HIF-1a cs	others
O=c1nc(Nc2ccc(OCc3ccccc3)cc2)sc2ncccc12	-58	7	2	10	-52	-6	.	.
O=C(O)c1ccc(NC(=O)c2cccc(S(=O)(=O)Nc3ccc(C(=O)O)cc3)c2)cc1	11	0	0	9	24	13	.	.
CC(=O)Nc1nc(-c2ccc3c(c2)CCN3C(=O)C2CC2)c(C)s1	12	6	-15	-23	-63	-21	.	.	Mdm2-MdmX confirm=97*
CCC(=O)N(CCc1ccccc1C)Cc1cc2cc3c(cc2[nH]c1=O)OCO3	-5	-5	22	6	7	-3	.	.
Cc1ccc(C(=O)N/C(=C\c2ccc(-c3ccc(Cl)cc3)o2)C(=O)NCCCN(C)C)cc1	-47	-20	103*	-12	15	23	.	.	Mdm2-MdmX confirm=103*
C=CCN1C(=O)c2ccc(C(=O)NCCc3ccc(OC)c(OC)c3)cc2C1=O	5	-3	1	-8	19	-6	.	.
N=c1n(CC(=O)c2ccc(Br)s2)c2ccccc2n1Cc1ccccc1	-9	-34	101*	16	67*	2	3	106*	Mdm2-MdmX confirm=102*
O=C(Nc1ccc(NC(=O)c2ccco2)cc1)c1ccc2c(c1)OCCO2	27	11	-37	17	46*	10	69*	11
c1cncc(Nc2c3ccccc3nc3ccccc23)c1	-35	-9	28	-19	29	-46	.	.
CN(C)CCCNc1c2ccccc2nc2ccccc12	-5	-6	102*	-47	33	-25	.	.	Mdm2-MdmX confirm=102*
CCN(CC)c1ccc(C(=O)NNC(=O)CN2C(=O)NC(C)(c3ccccc3)C2=O)cc1 (stereo unspecified)	3	14	-41	-5	-56	-2	.	.
CN(C)/C=C(\c1cnc(Cl)s1)S(=O)(=O)c1ccccc1	1	6	15	16	16	-11	.	.
COC(=O)[C@@]1(Cc2ccc(OC)cc2)[C@@H]2C(=CC(=O)[C@H]2CC(=O)C(=O)N2CCCC2)CN1C(=O)c1ccccc1	42	-5	16	11	77*	28	69*	84*
O=C(NCCCCCCNC(=O)OCc1ccccc1)OCc1ccccc1	4	-11	2	-7	1	-11	.	.
